In PubChem BioAssay (NCATS):
Values without a mark were called inactive. Records with an inconclusive call do not appear. Calls of active or inactive are those of the source. Unless noted, calls come from the whole dose curve; as a rule, active = well fitted curve in either direction with a large enough effect (not every such curve was filed as active); inconclusive = small, poorly fitted or top-dose-only effect, or another doubt; inactive = flat fitted curve, though single readings scatter.

What was measured:
[1] = molecular target: Lysosomal acid glucosylceramidase (Homo sapiens) (UniProt P04062); assay: Glucocerebrosidase-p2 (AID 348; in the data active = potency below about 10 µM; note: potency is the fitted concentration of half-maximal effect); conditions: purified GBA, blue fluorogenic substrate, 40 min
Lysosomal acid glucosylceramidase (Homo sapiens), sequence (P04062 whole entry, looked up): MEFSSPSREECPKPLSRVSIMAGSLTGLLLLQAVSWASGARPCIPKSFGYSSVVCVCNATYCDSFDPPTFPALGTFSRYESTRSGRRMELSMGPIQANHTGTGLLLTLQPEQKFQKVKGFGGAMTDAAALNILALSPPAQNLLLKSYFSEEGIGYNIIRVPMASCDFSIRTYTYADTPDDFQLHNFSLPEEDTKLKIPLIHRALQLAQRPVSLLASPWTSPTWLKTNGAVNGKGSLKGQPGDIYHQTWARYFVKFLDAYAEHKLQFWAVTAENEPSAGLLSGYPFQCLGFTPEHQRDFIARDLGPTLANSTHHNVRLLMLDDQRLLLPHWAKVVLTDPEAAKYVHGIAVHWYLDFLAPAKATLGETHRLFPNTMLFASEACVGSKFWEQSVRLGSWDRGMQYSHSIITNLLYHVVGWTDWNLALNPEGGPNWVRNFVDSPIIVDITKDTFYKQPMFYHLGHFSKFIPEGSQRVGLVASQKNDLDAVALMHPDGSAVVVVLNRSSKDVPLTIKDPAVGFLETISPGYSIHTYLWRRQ
Procedure, shortened: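 Compounds titrated from 0.6 nM upwards against 0.2 nM enzyme in pH 5.9 citric acid/KH2PO4, taurocholate, tween-20; blue fluorogenic substrate 80 uM, 40 min room temperature, stopped and read Ex 365/Em 440 for AC50.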

[2] = AP1 Signaling Pathway (AID 357); conditions: ME-180 AP-1-bla reporter, EGF-induced, beta-lactamase ratio, 5 h; at 7.69 µM (top of the series) unless noted; note: % is set by controls: 0 for no effect and ±100 for the full control effect
Procedure, shortened: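 AP-1-bla ME-180 cells with beta-lactamase reporter under AP-1 response element, stimulated with EC50 EGF; compounds titrated, 5 hours at 37 degrees Celsius. CCF4 read at 460/530 nm ratio; positive and negative modulators judged by AC50.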

[3] = NFAT Signaling Pathway (AID 444); conditions: Jurkat NFAT-bla M1, carbachol, beta-lactamase ratio, 5 h; at 7.69 µM (top of the series) unless noted;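 note: carbachol stimulus at about its EC50 of 1 µM final; % is set by controls: 0 for no effect and ±100 for the full control effect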
Procedure, shortened: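 Read-out: CCF4 FRET ratio (460 nm/530 nm) after 1 h RT dye loading, used for %activity and AC50 from titration series. Cells: Jurkat NFAT-β-lactamase/M1 line, treated with compound plus 1 uM carbachol for 5 h, 37 °C.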

[4] = Stat Signaling Pathway (AID 446); conditions: ME-180 (cervical carcinoma) SIE beta-lactamase reporter, IL-6 stimulated, 5 h; at 7.69 µM (top of the series) unless noted;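 note: ME-180 cervical cancer cells given 40 pM IL-6 alongside compound; SIE-controlled beta-lactamase reporter measured as 460/530 nm FRET emission ratio; % is set by controls: 0 for no effect and ±100 for the full control effect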
Procedure, shortened: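 IL-6/STAT signaling read in ME-180 cells via an SIE beta-lactamase reporter. Stimulus was 40 pM IL-6 (its AC50) for 5 hrs, so both activation and inhibition register.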

[5] = molecular target: Glucocorticoid receptor (Homo sapiens) (UniProt P04150); assay: GR-GFP Redistribution (AID 450;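 active = compounds whose dose series gives a full or clear partial fitted curve of increased nuclear translocation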; note: potency is the fitted concentration of half-maximal effect); conditions: U2OS GR-GFP nuclear translocation, laser cytometry, 2 h
Glucocorticoid receptor (Homo sapiens), sequence (P04150 whole entry, looked up, the tested form may be a part): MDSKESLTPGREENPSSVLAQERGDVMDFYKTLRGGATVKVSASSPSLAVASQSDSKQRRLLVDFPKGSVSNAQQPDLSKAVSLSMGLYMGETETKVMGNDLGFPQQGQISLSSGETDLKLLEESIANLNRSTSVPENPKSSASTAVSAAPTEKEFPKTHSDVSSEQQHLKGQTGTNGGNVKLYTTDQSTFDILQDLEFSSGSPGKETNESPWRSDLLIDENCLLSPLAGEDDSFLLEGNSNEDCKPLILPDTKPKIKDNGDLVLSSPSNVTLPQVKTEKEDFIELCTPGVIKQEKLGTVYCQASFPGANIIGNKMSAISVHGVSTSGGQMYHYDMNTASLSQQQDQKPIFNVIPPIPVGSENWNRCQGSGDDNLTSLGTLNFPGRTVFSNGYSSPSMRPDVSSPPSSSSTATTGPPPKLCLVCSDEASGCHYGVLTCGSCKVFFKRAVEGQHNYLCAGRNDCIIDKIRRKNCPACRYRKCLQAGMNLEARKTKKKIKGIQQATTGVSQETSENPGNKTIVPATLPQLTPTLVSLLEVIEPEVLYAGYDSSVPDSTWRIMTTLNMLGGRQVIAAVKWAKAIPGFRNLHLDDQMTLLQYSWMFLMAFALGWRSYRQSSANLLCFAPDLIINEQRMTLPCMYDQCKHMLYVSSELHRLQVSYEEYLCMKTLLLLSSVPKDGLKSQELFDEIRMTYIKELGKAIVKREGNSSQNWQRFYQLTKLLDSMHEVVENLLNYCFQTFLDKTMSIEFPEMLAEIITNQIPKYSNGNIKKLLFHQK

[6] = molecular target: Mitogen-activated protein kinase 10 (Mus musculus) (UniProt Q61831); assay: JNK3 AlphaScreen Assay (AID 530); conditions: JNK3 lysate, c-Jun phosphorylation; series mostly up to 57.1 µM;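 note: kinase came from lysate of stimulated human HepG2 cells; signal reports phosphorylation of biotinylated GST-cJun 1-79 at Ser73 with 10 µM ATP; % is set by controls: 0 for no effect and ±100 for the full control effect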
Procedure, shortened: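 Room-temperature AlphaScreen kinase assay; pre-activated HepG2 lysate as JNK3 source, biotin-GST-cJun(1-79) substrate, 10 uM ATP, compound 15 min preincubation.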

[7] = molecular target: 3',5'-cyclic-AMP phosphodiesterase 4B (Homo sapiens) (UniProt Q07343); assay: qHTS Assay for Inhibitors of PDE-IV (AID 607; active = well fitted activation curve with a large enough effect in the main read-out, with a control signal flat, not every such curve was filed as active; note: % of control where 0% means no effect); conditions: HEK293 ACTOne CNG channel cells, membrane potential fluorescence; series mostly up to 22.9 µM
3',5'-cyclic-AMP phosphodiesterase 4B (Homo sapiens), sequence (Q07343 whole entry, looked up): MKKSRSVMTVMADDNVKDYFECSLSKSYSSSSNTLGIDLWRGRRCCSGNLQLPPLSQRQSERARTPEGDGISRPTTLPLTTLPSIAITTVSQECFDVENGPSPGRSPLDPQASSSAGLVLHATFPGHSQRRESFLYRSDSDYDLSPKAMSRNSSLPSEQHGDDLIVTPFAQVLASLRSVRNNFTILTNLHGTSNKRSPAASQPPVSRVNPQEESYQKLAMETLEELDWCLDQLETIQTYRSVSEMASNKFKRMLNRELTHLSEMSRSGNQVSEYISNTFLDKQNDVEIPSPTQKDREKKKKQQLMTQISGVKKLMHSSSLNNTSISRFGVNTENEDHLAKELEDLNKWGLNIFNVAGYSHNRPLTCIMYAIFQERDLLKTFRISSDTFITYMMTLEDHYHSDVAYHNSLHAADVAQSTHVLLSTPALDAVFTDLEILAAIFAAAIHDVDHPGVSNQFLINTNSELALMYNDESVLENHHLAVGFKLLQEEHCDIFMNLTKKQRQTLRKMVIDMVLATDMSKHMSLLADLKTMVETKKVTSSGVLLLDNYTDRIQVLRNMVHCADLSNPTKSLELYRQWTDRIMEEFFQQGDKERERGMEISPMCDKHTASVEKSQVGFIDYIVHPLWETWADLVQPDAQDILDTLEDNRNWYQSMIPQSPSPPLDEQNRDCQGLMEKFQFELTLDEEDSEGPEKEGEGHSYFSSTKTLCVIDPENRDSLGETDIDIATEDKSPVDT
Procedure, shortened: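 Live HEK293 cells with a modified cyclic nucleotide-gated (CNG) channel report intracellular cAMP via membrane-potential dye fluorescence (ex 535/em 590 nm). Endogenous PDE-IV was targeted. Compounds were tested at up to 22.9 uM final; RO 20-1724 100 uM served as control.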

[8] = molecular target: Cytochrome P450 1A2 (Homo sapiens) (UniProt P05177); assay: p450-cyp1a2 (AID 410; calls by dose curve; note: potency is the fitted concentration of half-maximal effect;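 for activity change, negative = inhibition: -100% = full effect of reference inhibitor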); conditions: recombinant CYP1A2, luciferin-ME demethylation, luminescence; series mostly up to 11.4 µM
Cytochrome P450 1A2 (Homo sapiens), sequence (P05177 whole entry, looked up): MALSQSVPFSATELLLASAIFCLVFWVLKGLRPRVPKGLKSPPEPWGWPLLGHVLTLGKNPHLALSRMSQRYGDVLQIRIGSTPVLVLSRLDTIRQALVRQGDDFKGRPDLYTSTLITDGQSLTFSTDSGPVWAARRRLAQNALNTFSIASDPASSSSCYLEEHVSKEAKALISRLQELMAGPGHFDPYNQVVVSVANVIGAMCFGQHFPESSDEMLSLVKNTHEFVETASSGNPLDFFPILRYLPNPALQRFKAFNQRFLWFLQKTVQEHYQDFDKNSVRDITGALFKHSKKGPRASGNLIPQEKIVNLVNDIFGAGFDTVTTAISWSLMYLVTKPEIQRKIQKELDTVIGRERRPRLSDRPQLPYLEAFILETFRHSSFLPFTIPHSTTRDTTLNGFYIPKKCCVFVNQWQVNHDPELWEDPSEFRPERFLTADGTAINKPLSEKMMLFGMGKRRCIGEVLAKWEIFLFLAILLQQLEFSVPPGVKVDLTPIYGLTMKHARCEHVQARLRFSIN
Procedure, shortened: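 Inhibition was calculated relative to 57 uM furafylline (full inhibition). The reaction used human CYP1A2 at 20nM with Luciferin-ME at its Km, 100uM, driven by an NADPH-regenerating system for 60 min at room temperature.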

[9] = molecular target: Glucocorticoid receptor (Homo sapiens) (UniProt P04150); assay: GR-EFC Redistribution (AID 451; calls by dose curve; note: potency is the fitted concentration of half-maximal effect); conditions: CHO-K1 GR-EFC translocation, beta-gal luminescence, 2 h
Procedure, shortened: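 Translocation of GR-ED fusion to nuclear EA restores b-gal, read by luminescence after 1 h room-temperature detection. Engineered CHO-K1 biosensor cells, 1,000/well, exposed 2 h at 37 C to titrations up to 46 uM final.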

[10] = molecular target: Cytochrome P450 3A4 (Homo sapiens) (UniProt P08684); assay: qHTS Assay for Activators of Cytochrome P450 3A4 (AID 885; active = well fitted curve in the direction sought with a large enough effect; an effect the other way counts as inactive or inconclusive; note: nearly all actives have a fitted effect of over 65% in size); conditions: recombinant CYP3A4, Luciferin-PPXE luminescence, 60 min; series mostly up to 57.1 µM
Cytochrome P450 3A4 (Homo sapiens), sequence (P08684 whole entry, looked up): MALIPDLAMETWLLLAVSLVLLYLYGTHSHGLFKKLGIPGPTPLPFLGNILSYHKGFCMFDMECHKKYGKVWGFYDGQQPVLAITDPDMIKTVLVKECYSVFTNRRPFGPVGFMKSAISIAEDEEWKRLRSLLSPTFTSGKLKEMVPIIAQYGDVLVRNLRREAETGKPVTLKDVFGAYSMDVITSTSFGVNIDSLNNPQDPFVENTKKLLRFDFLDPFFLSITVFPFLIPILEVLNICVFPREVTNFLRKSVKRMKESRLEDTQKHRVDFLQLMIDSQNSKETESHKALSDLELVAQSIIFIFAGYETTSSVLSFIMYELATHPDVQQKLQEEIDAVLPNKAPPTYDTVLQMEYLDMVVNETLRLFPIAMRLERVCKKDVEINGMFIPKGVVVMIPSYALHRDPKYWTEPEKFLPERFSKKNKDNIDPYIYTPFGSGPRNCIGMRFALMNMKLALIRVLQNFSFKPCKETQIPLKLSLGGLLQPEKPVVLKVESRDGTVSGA
Procedure, shortened: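 Quantitative HTS format: compounds preincubated with 20nM human CYP3A4 and Luciferin-PPXE substrate at KM, reaction started by NADPH regeneration, stopped after 60 min, luciferase luminescence read 20 min later.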

[11] = molecular target: Guanine nucleotide-binding protein G(i) subunit alpha-1 (Homo sapiens) (UniProt P63096); assay: qHTS Assay for Inhibitors of RGS12 GoLoco Motif Activity (Green Fluorophore) (AID 879; active = well fitted curve in the direction sought with a large enough effect; an effect the other way counts as inactive or inconclusive;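 note: 0% = labeled peptide with Gαi1 and full inhibition = labeled peptide alone without protein; negative values mean loss of peptide binding seen as reduced polarization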); conditions: Galphai1/FITC-RGS12 GoLoco peptide, fluorescence polarization; series mostly up to 57.1 µM
Procedure, shortened: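 Fluorescence polarization assay: 50 nM Gαi1 with 10 nM FITC-labeled RGS12 GoLoco peptide in 10 mM Tris pH 7.5, 150 mM NaCl, 0.1 mM GDP, 0.05% NP40, 10 min at room temperature with compound.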

[12] = qHTS Assay for Identification of Small Molecule Agonists for Thrombopoietin (TPO) Signaling Pathway (AID 917; active = well fitted curve in the direction sought with a large enough effect; an effect the other way counts as inactive or inconclusive; note: % is set by controls: 0 for no effect and ±100 for the full control effect); conditions: TPO signaling pathway reporter cells, agonist qHTS; series mostly up to 38.5 µM
Procedure, shortened: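 Murine Ba/F3 cells stably expressing human TPO receptor and a Glycoprotein IIb promoter–luciferase reporter were IL-3-starved overnight, then treated with compounds plus TPO (26 pM final, its EC50) for 24 hrs at 37 C; luminescence was read.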

[13] = molecular target: Muscarinic acetylcholine receptor M1 (Rattus norvegicus) (UniProt P08482); assay: qHTS Assay for Antagonists of Acetylcholine Muscarinic M1 Receptor: Kinetic Measurement of Intracellular Calcium Response (AID 943; active = well fitted curve in the direction sought with a large enough effect; an effect the other way counts as inactive or inconclusive;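 note: Fluo-4 calcium signal as peak divided by basal fluorescence over 4 min; nearly all actives have a fitted effect of over 75% in size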); conditions: M1-expressing cells, kinetic intracellular calcium fluorescence; series mostly up to 35.3 µM
Muscarinic acetylcholine receptor M1 (Rattus norvegicus), sequence (P08482 whole entry, looked up): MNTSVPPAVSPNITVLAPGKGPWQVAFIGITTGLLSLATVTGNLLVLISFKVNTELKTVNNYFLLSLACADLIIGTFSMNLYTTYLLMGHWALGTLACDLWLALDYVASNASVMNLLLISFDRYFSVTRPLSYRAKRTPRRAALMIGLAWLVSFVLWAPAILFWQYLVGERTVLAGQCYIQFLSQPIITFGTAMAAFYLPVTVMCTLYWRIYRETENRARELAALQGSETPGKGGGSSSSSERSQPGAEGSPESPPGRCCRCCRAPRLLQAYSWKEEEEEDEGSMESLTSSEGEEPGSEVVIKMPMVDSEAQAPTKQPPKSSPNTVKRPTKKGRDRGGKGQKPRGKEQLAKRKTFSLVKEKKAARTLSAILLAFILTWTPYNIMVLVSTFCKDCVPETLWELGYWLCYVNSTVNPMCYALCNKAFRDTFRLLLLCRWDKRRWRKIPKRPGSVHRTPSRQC
Procedure, shortened: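 Intracellular calcium flux, recorded with Fluo-4 in a kinetic plate reader, served as signal; the response to carbachol at EC80 (100 nM final) was taken as maximal over minimal fluorescence after a 10 min compound pre-incubation in rat M1-CHO cells.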

[14] = molecular target: Muscarinic acetylcholine receptor M1 (Rattus norvegicus) (UniProt P08482); assay: qHTS Assay for Antagonists of Acetylcholine Muscarinic M1 Receptor: Measurement of IP-One Response (AID 944; active = well fitted curve in the direction sought with a large enough effect; an effect the other way counts as inactive or inconclusive; note: nearly all actives have a fitted effect of over 75% in size); conditions: CHO-M1 cells, IP-One HTRF, antagonist mode; series mostly up to 46.1 µM
Procedure, shortened: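 Steps: plate transfected CHO-M1 cells overnight; add test compound, 10 min; add carbachol (200 nM, EC80) in stimulation buffer with LiCl; incubate 30 min; add labelled IP1 tracer and anti-IP1 antibody in lysis buffer; read HTRF after 10 min.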

[15] = molecular target: Pyruvate kinase (Leishmania mexicana) (UniProt Q27686); assay: qHTS Validation Assay for Inhibitors of Leishmania Mexicana Pyruvate Kinase (AID 945; active = well fitted curve in the direction sought with a large enough effect; an effect the other way counts as inactive or inconclusive;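 note: 0% = DMSO only neutral control wells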); conditions: purified L. mexicana pyruvate kinase, enzyme activity, E451W mutant enzyme; series mostly up to 57.5 µM
Pyruvate kinase (Leishmania mexicana), sequence (Q27686 2-499 E452W): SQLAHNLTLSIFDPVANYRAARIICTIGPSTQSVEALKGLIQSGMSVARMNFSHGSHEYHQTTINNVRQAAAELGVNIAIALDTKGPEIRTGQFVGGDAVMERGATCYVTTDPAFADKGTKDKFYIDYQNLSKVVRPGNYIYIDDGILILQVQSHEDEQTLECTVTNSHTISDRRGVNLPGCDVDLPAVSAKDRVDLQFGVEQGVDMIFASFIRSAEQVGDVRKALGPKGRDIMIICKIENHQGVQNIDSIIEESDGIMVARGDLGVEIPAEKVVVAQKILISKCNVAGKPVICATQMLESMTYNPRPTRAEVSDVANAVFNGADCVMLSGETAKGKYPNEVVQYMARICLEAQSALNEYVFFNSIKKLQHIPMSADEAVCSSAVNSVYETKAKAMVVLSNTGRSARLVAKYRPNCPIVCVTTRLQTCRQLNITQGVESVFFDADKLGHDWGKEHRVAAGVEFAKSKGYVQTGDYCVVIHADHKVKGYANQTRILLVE
Procedure, shortened: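 The enzyme is a highly purified E451W mutant of LmPYK used at 0.2 nM. It converts 0.5 mM PEP and 0.1 mM ADP over 1 h at room temperature; product ATP is quantified by luciferase luminescence relative to DMSO controls.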

[16] = molecular target: Pyruvate kinase PKM (Homo sapiens) (UniProt P14618); assay: qHTS Assay for Activators of Human Muscle Pyruvate Kinase (AID 954; active = well fitted curve in the direction sought with a large enough effect, not every such curve was filed as active;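 note: 0% = uninhibited enzyme and -100% = no enzyme or full thiadiazolimine inhibition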); conditions: purified human muscle pyruvate kinase, luciferase-coupled luminescence, 1 h; series mostly up to 57.5 µM
Pyruvate kinase PKM (Homo sapiens), sequence (P14618 whole entry, looked up): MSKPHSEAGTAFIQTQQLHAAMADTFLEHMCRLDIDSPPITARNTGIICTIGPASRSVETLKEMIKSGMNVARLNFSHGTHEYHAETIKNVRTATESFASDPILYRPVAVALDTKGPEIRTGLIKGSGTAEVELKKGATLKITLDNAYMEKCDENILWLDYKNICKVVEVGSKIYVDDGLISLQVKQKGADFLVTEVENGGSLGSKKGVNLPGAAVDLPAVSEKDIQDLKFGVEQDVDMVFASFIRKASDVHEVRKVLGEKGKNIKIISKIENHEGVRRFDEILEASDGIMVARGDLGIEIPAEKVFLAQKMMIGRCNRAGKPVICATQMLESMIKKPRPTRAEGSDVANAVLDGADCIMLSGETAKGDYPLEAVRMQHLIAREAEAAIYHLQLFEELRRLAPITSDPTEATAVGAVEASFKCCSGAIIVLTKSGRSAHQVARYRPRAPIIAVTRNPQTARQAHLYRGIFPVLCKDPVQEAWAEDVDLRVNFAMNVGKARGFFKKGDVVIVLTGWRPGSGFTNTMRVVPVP
Procedure, shortened: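 Enzyme was run at intermediate activity so both inhibitors and activators could be detected. ATP formed from ADP and PEP by 0.1 nM human PKM2 during a 1 h room-temperature incubation was quantified by coupled luciferase luminescence.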

[17] = molecular target: Alpha-galactosidase A (Homo sapiens) (UniProt P06280); assay: Counterscreen for Glucocerebrosidase Inhibitors: qHTS Assay for Human alpha-Galactosidase at pH 4.5 (AID 992; active = well fitted curve in the direction sought with a large enough effect; an effect the other way counts as inactive or inconclusive; note: 0% is about no effect); conditions: purified enzyme, fluorogenic substrate; series mostly up to 76.9 µM
Alpha-galactosidase A (Homo sapiens), sequence (P06280 whole entry, looked up): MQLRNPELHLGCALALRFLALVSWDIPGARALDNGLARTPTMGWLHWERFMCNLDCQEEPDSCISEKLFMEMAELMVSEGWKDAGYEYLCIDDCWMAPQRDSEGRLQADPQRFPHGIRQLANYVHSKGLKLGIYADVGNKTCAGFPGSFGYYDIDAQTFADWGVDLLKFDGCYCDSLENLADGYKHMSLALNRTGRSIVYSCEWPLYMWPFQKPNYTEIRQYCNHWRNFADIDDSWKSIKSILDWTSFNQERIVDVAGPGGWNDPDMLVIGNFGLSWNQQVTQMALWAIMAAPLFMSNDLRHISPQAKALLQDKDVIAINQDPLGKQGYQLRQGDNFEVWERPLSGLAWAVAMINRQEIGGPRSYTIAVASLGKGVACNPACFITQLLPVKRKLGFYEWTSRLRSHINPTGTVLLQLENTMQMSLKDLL
Procedure, shortened: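 Read-out is 4-methylumbelliferone fluorescence (365 nm excitation, 440 nm emission) after a pH 10 NaOH/glycine stop. Reactions held 2 nM enzyme and 80 uM substrate at pH 4.5 for 20 min at room temperature.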

[18] = molecular target: alpha-glucosidase (Oryza sativa, rice) (UniProt Q653V4); assay: Counterscreen for Glucocerebrosidase Inhibitors: qHTS Assay for Rice alpha-Glucosidase at pH 5.0 (AID 997; active = well fitted curve in the direction sought with a large enough effect; an effect the other way counts as inactive or inconclusive;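 note: 0% = full activity with enzyme and -100% = basal without enzyme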); conditions: rice alpha-glucosidase enzyme activity; series mostly up to 76.9 µM
Procedure, shortened: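 Rice alpha-glucosidase (4 nM final) with 400 uM 4-methylumbelliferyl-alpha-D-glucopyranoside in citrate buffer pH 5.0, 20 min at room temperature, stopped at pH 10; fluorescence 365/440 nm, compounds 0.7 nM–77 uM, AC50 from Hill fits.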

SMILES: COC(=O)[C@@H]1c2cc3c(c(O)c2[C@@H](O)C[C@]1(C)O)C(=O)c1c(O)cc2c(c1C3=O)O[C@H]1O[C@@]2(C)[C@@H](O)[C@H](N(C)C)[C@H]1O
- Potency [1]: > 11.4 µM
- activity change, negative = inhibition [2]: -3.96%
- activity change, negative = inhibition [3]: 6.8%
- activity, negative = inhibition [4]: -3.22%
- Potency [5]: > 46 µM
- activity change, negative = inhibition [6]: -5.17% [at 11.4 µM]
- outcome [7]: inactive

SMILES: O=C(O)[C@@H]1[C@H](C(=O)O)[C@]2(Cl)C(Cl)=C(Cl)[C@@]1(Cl)C2(Cl)Cl
- Potency [1]: > 11.4 µM
- Potency [8]: inactive
- activity change, negative = inhibition [3]: 11.1%
- activity, negative = inhibition [4]: 3.47%
- Potency [5]: > 46 µM
- activity change, negative = inhibition [6]: 0.126% [at 11.4 µM]
- outcome [7]: inactive

SMILES: O=C(c1ccccc1)[C@H]1[C@H](c2ccccc2[N+](=O)[O-])N1C1CCCCC1 (some centres undefined)
- Potency [1]: > 11.4 µM
- Potency [8]: 0.631 µM (active)
- Potency [5]: > 46 µM
- Potency [9]: > 9.22 µM
- activity change, negative = inhibition [6]: -6.49% [at 11.4 µM]
- outcome [7]: inactive
- activity change, positive = activation [10]: -50.5% [at 11.4 µM]

SMILES: COc1ccc(C[C@@H]2NC[C@H](O)[C@@H]2OC(C)=O)cc1
- activity change, negative = inhibition [2]: -118% [at 17.2 µM] (active)
- Potency [8]: inactive
- activity change, negative = inhibition [3]: -130% [at 17.2 µM] (active)
- activity, negative = inhibition [4]: -101% [at 17.2 µM] (active)
- Potency [5]: > 20.6 µM
- Potency [9]: > 20.6 µM
- Potency [6]: inactive
- outcome [7]: inactive

SMILES: O=C(Nc1ccc([As](=O)(O)O)cc1)Nc1cccc(Cl)c1Cl
- Potency [1]: > 11.4 µM
- activity change, negative = inhibition [2]: -0.577%
- activity change, negative = inhibition [3]: 6.56%
- Potency [5]: > 46 µM
- Potency [9]: > 9.22 µM
- activity change, negative = inhibition [6]: 0.483% [at 11.4 µM]
- outcome [7]: inactive

SMILES: C#CCN[C@@H](C)Cc1ccccc1
- activity change, negative = inhibition [2]: 1.81% [at 38 µM]
- Potency [8]: 15.8 µM (active)
- activity change, negative = inhibition [3]: 0.0477% [at 38 µM]
- activity, negative = inhibition [4]: -23.9% [at 38 µM]
- Potency [5]: > 46 µM
- Potency [9]: > 46 µM
- Potency [6]: inactive
- outcome [7]: inactive
- outcome [11]: inactive
- outcome [12]: inactive
- Potency [13]: inactive
- Potency [14]: inactive
- outcome [15]: inactive
- outcome [16]: inactive
- outcome [17]: inactive
- outcome [18]: inactive

SMILES: O=C(O)c1cc[c]([Hg][S]c2ncnc3nc[nH]c23)cc1
- Potency [1]: 0.146 µM (active)
- Potency [8]: 0.316 µM (active)
- activity, negative = inhibition [4]: -16.1%
- Potency [5]: > 46 µM
- Potency [9]: > 9.22 µM
- activity change, negative = inhibition [6]: 3.39% [at 11.4 µM]
- outcome [7]: inactive
